Tests used:
Experiment in all cases: PBM binding z-score (relative to random genomic background probes); higher = stronger binding; sequences stand for … in GC…GCGATTGACAGCGTAGAATGAAGG
[1] = test system: RARb homodimer (NR concentration 270 nM)
Outline: (§1)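 The probes on custom Agilent 4×180K protein-binding microarrays were double-stranded, with 34-nt variable regions bearing direct-repeat seeds, single-nucleotide variants, half-site ablations and random human genomic background sequences. Incubation lasted 1 h with ligand-free nuclear receptor dimers in PBS pH 7.4, 2% milk, 0.02% Triton X-100, 1 mM DTT, 0.2 mg/mL BSA and 0.4 mg/ml salmon testes DNA. Antibodies against each partner (one per run) detected bound dimers, and fluorescence scans were regression-normalized. Binding z-scores take the random background probes as reference.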

[2] = test system: RARg:RXRa (NR concentration 270 nM, RXRa partner concentration 90 nM)
Outline: as §1

[3] = test system: RARg homodimer (NR concentration 270 nM)
Outline: as §1

[4] = test system: RXRa DBDmut IVT, anti-RXR (DBD mutation: RXRa K156A/R161A, NR concentration 90 nM)
Outline: as §1

[5] = test system: RXRa homodimer (NR concentration 180 nM)
Outline: as §1

[6] = test system: THRa:RXRa (NR concentration 90 nM, RXRa partner concentration 90 nM)
Outline: as §1

[7] = test system: THRa homodimer (NR concentration 90 nM)
Outline: as §1

[8] = test system: VDR:RXRa (NR concentration 270 nM, RXRa partner concentration 90 nM)
Outline: as §1

[9] = test system: VDR homodimer (NR concentration 270 nM)
Outline: as §1

Sequence	PBM binding z-score [1]	PBM binding z-score [2]	PBM binding z-score [3]	PBM binding z-score [4]	PBM binding z-score [5]	PBM binding z-score [6]	PBM binding z-score [7]	PBM binding z-score [8]	PBM binding z-score [9]
CCTCCAAGGTCAGAGAGGTCAGTGAATGCCGAGT	5.51	6.2	6.87	3.18	5.37	4.36	2.59	7.22	4.62
CGTCCAAGGTCAACGGTCAGTGAAGAGATGACGG	4.55	6.08	6.47	3.36	5.56	4.13	2.62	4.18	2.15
CCTACTGGGCCATTCAGAGGTCATTAATCATATG	3.81	4.21	2.91	0.793	3.48	3.13	1.35	3.64	3.11
GCTAGCAGGCCATTTGGTTCACTCAATGACGGGC	-0.301	-0.115	-0.168	0.552	-0.107	-0.195	-0.949	1.28	1.2
GCGACTGGGGCAAAGCACGTTACCATAAGGTTGG	0.0132	0.0263	0.422	-0.0988	0.0282	-0.139	-0.582	-0.469	-0.524
GCTCGGAGGACAAGGTCTGAGCTTTGTCCGTAGA	0.301	-0.104	0.27	-0.359	-0.785	0.705	-0.422	-0.681	-0.592
GCTAGTTGGTCAGTAAGAGGTCACACACCGGTCG	4.7	4.94	3.87	0.674	4.5	3.58	2.63	4.12	3.38
AGAATGAGGTAAAGATCAGGGAAACAGAATACAT	0.102	0.258	0.491	-0.375	0.406	1.79	0.604	0.0577	-0.343
ATCGAAAGGTCGACGAGGTGACTATACACCGTTT	3.13	4.44	4.48	1.17	5.08	3.95	1.27	5.95	1.11
TCTAGTTGGTCACGGAGGTCACACAAGACGGGTA	4.03	4.88	4.81	1.22	4.67	3.75	2.37	5.67	3.03
ATAACGAGGGCACGCTGAGTTGATAGCAGAGTAG	1.27	1.72	2.4	1.64	1.46	2.07	0.209	2.27	2.05
TCTAGTTGGTCAAAGGTCACACCCTCGAAATGCG	5.03	6.9	6.12	2.29	8.03	4.02	2.2	5.06	3.2
CTCGAAAGGTCGGTTGAGGTGAGTAGACGGATAA	2.44	2.67	2.67	0.673	2.28	5.01	1.3	1.99	0.235
ATCGAAAGGGCGACGAGGTGAGTATACACCGTTT	1	1.16	1.28	-0.425	0.969	1.99	0.542	1.32	0.597
CATACTGGGCCAAGGTCATTGATCAGTCAAAGCA	3.56	3.85	3.29	1.62	3.31	3.49	2.63	3.48	3.71
TCTCGGAGGACACGAAAGGTCGGAGCTCGACATC	2.87	2.45	2.91	1.02	1.66	2.7	0.464	1.08	0.287
TCTATTAGTTGATTATGGCAACCGAAACAGCGGA	-0.245	0.408	0.199	1.38	0.509	0.165	0.396	1.08	0.715
GCTGTTAGGTCAACTGATGGTCAGCTAAAGCTCG	3.65	5.62	5.67	2.11	3.51	3.62	2.59	2.01	0.277
CCGAGTAGGTTATGGGGCATGCAGGCAACGGTGA	1.15	0.72	0.548	-0.675	0.867	0.102	-0.321	-0.196	-0.0729
CGTCCAAGGTCAGCAGGTCAGTGTAAGCGACGTG	5.08	6.34	6.61	2.55	4.93	4.01	2.46	4.14	2.01
CCTTACGGGTCACTCCGGGTTATAGCATCGGAGT	2.96	4.46	4.12	1.3	4.73	4.89	-0.126	4.18	1.25
GCTAGCAGGCCATTTTGGTCACTCAATGACGGGC	0.0226	-0.296	0.212	-0.337	-0.426	-0.234	-0.974	-0.816	-0.748
AGAACGAGGGCACTGAGTTGATAGCACGGGTGGC	0.877	1.03	1.64	1.71	1.02	1.19	0.176	4.52	2.94
GCTGCTAGGTCAGGTTGGTCACCTAACGGGTACG	2.81	2.67	3.43	0.0556	1.44	2.17	1.04	0.967	0.477
AGAATGAGGTTATGCGTAGATCAGGGAAGAAAGT	0.687	1.51	1.09	1.23	1.99	2.24	0.599	1.15	0.644
CCTCACGGGTCAAGGTTATAGCACGGGTGGTACG	3.31	4.6	4.55	-0.168	4.92	2.82	0.624	3.18	1.18

Reference: the supplement of paper PMC6555819
